Test results taken from the supplement of paper PMC10849652.
Of roughly 8,800 targets only a part is listed; those with a hit were picked by preference. About 0.5% of all pairs of compound and target were hits. Unmarked numbers belong to inactive results.

Assays:
Test in all cases: log2 fold change, soluble protein after heating vs DMSO (PISA); higher = thermal stabilisation; K562 lysate, 10 uM; active = over 0.2 and 3.5 SD of the protein, either way, in both replicates (recomputed)
vemurafenib = compound: CCCS(=O)(=O)Nc1ccc(F)c(C(=O)c2c[nH]c3ncc(-c4ccc(Cl)cc4)cc23)c1F [vemurafenib]
Outline: (§1)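 K562 pellets were dounce-homogenised in PBS pH 7.4 containing 1 mM MgCl2, and the crude extract, at 1 mg/mL protein, was exposed to 10 μM compound for 30 min. Aliquots were heated for 3 min across 48°C-58°C, pooled, brought to 0.5% NP-40 at 4°C and spun at 21,000xg for 90 min, with the supernatant taken as soluble protein. TMTpro 16plex LC-MS/MS with equalised channel sums quantified that protein. Values are log-two fold changes in thermal stability relative to solvent controls, taken from duplicates.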

[1] = compound: CCCS(=O)(=O)Nc1ccc(F)c(C(=O)c2c[nH]c3ncc(Cl)cc23)c1F
Outline: as §1

barasertib = compound: CCN(CCCOc1ccc2c(Nc3cc(CC(=O)Nc4cccc(F)c4)[nH]n3)ncnc2c1)CCOP(=O)(O)O [barasertib]
Outline: as §1

[2] = compound: CC[C@@H]1C(=O)N(C)c2cnc(Nc3ccc(C(=O)NC4CCN(C)CC4)cc3OC)nc2N1C1CCCC1
Outline: as §1

volasertib = compound: CC[C@@H]1C(=O)N(C)c2cnc(Nc3ccc(C(=O)N[C@H]4CC[C@H](N5CCN(CC6CC6)CC5)CC4)cc3OC)nc2N1C(C)C [volasertib]
Outline: as §1

[3] = compound: CCn1c(C(=O)N(C2CC2)C2CC2)cc2c3c(ncn3C)c(Nc3cc(C)n(C)n3)nc21
Outline: as §1

[4] = compound: CCn1cc(-c2ccnc3[nH]c(-c4cccc(CN(C)C)c4)cc23)c(-c2ccc(NC(=O)N(C)C)cc2)n1
Outline: as §1

[5] = compound: CN1CCC(CNc2ccc3ncc(-c4cccc(OC(F)(F)F)c4)n3n2)CC1
Outline: as §1

saracatinib = compound: CN1CCN(CCOc2cc(OC3CCOCC3)c3c(Nc4c(Cl)ccc5c4OCO5)ncnc3c2)CC1 [saracatinib]
Outline: as §1

sotrastaurin = compound: CN1CCN(c2nc(C3=C(c4c[nH]c5ccccc45)C(=O)NC3=O)c3ccccc3n2)CC1 [sotrastaurin]
Outline: as §1

UniProt O14965, sequence (O14965 whole entry, looked up): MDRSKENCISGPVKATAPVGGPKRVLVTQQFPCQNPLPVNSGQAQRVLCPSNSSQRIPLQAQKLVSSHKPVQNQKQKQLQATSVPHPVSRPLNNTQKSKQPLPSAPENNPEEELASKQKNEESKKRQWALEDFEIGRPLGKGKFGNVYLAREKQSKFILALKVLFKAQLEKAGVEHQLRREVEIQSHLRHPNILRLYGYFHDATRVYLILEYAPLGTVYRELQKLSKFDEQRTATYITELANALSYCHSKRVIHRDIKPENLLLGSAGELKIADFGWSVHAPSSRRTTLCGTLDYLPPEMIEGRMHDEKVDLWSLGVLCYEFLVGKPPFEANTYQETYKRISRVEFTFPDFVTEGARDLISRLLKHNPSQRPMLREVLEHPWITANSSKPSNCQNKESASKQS
UniProt P46527, sequence (P46527 whole entry, looked up): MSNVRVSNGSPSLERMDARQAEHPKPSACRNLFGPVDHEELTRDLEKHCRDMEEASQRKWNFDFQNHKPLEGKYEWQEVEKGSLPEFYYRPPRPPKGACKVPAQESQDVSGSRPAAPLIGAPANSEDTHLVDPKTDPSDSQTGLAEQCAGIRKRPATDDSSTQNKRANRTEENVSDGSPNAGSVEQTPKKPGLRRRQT
UniProt P04632, sequence (P04632 whole entry, looked up): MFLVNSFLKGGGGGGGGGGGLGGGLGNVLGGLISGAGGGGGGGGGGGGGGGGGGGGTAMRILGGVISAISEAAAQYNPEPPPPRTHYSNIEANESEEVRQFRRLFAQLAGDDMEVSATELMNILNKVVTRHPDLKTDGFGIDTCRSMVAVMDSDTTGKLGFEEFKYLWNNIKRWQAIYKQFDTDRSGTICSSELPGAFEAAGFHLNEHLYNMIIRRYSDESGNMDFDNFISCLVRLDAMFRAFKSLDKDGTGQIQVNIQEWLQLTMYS
UniProt P30307, sequence (P30307 whole entry, looked up): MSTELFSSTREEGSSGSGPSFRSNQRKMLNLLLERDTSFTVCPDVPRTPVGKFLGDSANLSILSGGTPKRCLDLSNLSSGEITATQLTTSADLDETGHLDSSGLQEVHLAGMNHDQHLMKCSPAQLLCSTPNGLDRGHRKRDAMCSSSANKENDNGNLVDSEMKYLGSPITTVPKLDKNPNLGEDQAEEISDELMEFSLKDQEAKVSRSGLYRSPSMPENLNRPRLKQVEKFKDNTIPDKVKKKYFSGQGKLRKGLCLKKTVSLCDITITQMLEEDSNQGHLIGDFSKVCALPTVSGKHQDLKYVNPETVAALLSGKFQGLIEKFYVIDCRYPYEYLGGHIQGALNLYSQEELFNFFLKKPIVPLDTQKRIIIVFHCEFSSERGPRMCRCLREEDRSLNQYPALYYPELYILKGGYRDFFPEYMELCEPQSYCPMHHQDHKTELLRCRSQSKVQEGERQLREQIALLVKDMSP
UniProt Q14692, sequence (Q14692 whole entry, looked up): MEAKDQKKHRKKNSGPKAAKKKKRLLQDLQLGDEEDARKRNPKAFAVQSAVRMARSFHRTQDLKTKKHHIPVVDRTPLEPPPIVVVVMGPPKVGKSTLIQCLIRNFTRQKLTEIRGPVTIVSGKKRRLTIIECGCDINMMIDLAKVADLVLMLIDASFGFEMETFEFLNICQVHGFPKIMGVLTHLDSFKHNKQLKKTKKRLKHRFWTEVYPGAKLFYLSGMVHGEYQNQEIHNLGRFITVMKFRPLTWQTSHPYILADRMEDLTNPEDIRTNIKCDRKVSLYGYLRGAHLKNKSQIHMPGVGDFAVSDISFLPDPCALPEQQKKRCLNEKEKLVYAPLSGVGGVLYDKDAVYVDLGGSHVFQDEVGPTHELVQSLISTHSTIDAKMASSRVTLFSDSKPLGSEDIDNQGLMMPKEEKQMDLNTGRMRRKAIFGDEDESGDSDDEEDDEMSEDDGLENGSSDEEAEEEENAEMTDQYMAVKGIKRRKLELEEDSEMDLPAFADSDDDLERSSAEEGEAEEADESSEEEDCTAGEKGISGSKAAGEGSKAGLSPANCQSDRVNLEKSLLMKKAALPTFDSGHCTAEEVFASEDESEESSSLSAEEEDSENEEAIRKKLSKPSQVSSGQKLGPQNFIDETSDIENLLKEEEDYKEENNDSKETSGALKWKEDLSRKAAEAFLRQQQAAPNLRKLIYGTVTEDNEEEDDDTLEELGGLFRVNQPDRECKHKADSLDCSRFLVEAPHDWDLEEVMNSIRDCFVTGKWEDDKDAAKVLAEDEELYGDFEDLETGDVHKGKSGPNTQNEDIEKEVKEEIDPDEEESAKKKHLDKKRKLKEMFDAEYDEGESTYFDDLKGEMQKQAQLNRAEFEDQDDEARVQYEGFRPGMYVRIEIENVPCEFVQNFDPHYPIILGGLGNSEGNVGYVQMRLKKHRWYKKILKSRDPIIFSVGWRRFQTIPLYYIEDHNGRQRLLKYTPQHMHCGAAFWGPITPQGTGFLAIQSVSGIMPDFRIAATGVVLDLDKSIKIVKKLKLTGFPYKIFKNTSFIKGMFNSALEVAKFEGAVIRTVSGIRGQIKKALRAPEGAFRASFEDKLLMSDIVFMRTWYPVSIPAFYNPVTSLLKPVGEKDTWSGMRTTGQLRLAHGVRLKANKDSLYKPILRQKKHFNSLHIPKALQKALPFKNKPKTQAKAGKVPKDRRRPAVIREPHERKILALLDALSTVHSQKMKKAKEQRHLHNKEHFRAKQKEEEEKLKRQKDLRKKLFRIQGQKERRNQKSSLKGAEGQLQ
UniProt O15155, sequence (O15155 whole entry, looked up): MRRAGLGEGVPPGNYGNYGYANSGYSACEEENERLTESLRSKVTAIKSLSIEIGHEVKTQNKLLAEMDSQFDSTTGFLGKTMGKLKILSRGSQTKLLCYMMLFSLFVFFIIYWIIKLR
UniProt O95352, sequence (O95352 whole entry, looked up): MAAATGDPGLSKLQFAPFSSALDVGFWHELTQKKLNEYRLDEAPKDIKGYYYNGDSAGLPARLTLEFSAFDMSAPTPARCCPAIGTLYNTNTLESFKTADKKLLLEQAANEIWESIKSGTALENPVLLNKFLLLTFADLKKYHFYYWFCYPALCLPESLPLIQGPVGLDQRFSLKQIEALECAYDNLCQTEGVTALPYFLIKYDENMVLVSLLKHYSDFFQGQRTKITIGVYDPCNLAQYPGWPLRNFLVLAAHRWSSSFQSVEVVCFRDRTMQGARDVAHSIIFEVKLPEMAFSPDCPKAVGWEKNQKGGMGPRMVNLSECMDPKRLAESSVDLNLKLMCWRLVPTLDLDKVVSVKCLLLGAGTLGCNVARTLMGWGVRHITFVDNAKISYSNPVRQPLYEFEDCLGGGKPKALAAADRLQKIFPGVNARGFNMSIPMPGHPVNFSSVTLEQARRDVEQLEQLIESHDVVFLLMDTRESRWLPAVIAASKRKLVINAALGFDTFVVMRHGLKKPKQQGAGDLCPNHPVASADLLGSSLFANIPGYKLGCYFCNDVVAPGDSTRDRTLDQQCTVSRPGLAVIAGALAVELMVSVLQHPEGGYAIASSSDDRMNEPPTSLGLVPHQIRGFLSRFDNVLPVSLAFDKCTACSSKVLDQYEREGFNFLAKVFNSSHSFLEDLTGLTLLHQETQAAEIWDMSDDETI
UniProt P42574, sequence (P42574 whole entry, looked up): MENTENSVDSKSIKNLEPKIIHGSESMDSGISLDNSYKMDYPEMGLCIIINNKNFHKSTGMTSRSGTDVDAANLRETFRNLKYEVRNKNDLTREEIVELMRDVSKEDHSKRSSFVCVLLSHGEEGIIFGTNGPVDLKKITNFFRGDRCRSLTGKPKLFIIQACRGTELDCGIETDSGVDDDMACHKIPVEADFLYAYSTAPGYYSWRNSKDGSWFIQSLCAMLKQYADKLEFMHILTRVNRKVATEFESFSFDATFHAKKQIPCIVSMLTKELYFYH
UniProt Q00536, sequence (Q00536 whole entry, looked up): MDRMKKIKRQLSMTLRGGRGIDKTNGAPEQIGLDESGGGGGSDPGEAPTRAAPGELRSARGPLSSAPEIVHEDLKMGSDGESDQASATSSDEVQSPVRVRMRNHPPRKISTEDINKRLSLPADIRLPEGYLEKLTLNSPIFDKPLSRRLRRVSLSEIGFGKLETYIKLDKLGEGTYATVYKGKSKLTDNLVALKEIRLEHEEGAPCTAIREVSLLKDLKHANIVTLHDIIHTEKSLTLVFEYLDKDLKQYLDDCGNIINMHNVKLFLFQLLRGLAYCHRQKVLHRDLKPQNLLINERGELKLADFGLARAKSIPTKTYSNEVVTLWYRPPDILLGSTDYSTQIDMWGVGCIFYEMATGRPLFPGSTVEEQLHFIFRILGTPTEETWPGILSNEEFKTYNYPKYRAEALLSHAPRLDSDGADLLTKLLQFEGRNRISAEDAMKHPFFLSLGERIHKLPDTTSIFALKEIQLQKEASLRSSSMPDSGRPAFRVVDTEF
UniProt P15313, sequence (P15313 whole entry, looked up): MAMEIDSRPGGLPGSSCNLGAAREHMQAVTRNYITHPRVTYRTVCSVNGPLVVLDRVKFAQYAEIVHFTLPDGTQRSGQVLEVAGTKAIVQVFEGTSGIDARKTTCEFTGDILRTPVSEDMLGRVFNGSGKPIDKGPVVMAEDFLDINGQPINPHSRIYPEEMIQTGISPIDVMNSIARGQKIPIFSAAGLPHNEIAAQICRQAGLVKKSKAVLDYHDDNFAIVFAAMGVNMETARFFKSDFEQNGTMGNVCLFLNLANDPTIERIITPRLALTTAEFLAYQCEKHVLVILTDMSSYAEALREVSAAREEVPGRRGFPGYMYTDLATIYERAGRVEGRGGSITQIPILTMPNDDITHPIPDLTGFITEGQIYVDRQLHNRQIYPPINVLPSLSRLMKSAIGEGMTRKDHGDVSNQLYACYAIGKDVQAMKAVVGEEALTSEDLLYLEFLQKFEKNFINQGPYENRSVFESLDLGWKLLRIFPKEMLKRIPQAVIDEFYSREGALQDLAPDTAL
UniProt Q96NL8, sequence (Q96NL8 whole entry, looked up): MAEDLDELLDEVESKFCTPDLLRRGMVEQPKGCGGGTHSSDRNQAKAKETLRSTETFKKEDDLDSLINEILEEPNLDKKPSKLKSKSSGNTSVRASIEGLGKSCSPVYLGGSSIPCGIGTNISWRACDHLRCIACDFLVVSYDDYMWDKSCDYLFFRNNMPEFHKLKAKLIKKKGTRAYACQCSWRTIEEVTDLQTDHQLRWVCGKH

| Target | log2 fold change (vemurafenib) | log2 fold change [1] | log2 fold change (barasertib) | log2 fold change [2] | log2 fold change (volasertib) | log2 fold change [3] | log2 fold change [4] | log2 fold change [5] | log2 fold change (saracatinib) | log2 fold change (sotrastaurin) |
| --- | --- | --- | --- | --- | --- | --- | --- | --- | --- | --- |
| CASP3 (UniProt P42574) | 0.002 | 0.015 | -0.024 | 0.034 | 0.013 | -0.011 | 0.279 (active) | -0.049 | -0.036 | -0.013 |
| BSDC1 (UniProt Q9NW68) | 0.027 | 0.053 | 0.078 | 0.099 | 0.018 | -0.01 | -0.027 | 0.041 | 0.03 | -0.019 |
| BMS1 (UniProt Q14692) | -0.038 | 0.023 | 0.127 | -0.027 | -0.018 | 0.012 | -0.054 | 0.006 | -0.004 | 0.005 |
| CDC25C (UniProt P30307) | 0.031 | 0.093 | -0.028 | -0.08 | -0.004 | 0.083 | 0.314 | 0.155 | -0.053 | 0.016 |
| CDK16 isoform 2 (UniProt Q00536) | 0.03 | 0.075 | 0.007 | -0.006 | -0.175 | -0.03 | -0.027 | 0.083 | 0.03 | 0.236 |
| CDC40 (UniProt O60508) | 0.01 | 0.013 | -0.016 | -0.105 | -0.001 | 0.034 | -0.006 | 0.046 | -0.056 | -0.049 |
| CEP76 (UniProt Q8TAP6) | -0.099 | -0.023 | 0.085 | -0.093 | 0 | -0.026 | -0.04 | 0.053 | 0.047 | 0.085 |
| ATG7 (UniProt O95352) | -0.031 | 0.014 | -0.002 | -0.032 | -0.052 | 0.021 | -0.058 | 0.091 | -0.003 | 0.037 |
| ATP11A (UniProt P98196) | -0.035 | -0.015 | 0.006 | 0.019 | 0.026 | 0 | -0.116 | 0.024 | -0.01 | 0.063 |
| CAD (UniProt P27708) | 0.005 | 0.026 | -0.004 | -0.037 | -0.069 | 0.012 | -0.085 | 0.003 | -0.004 | 0.003 |
| CDKN2AIP (UniProt Q9NXV6) | 0.017 | 0.022 | -0.028 | 0.082 | -0.008 | -0.026 | -0.049 | 0.03 | -0.004 | 0.01 |
| CARHSP1 (UniProt Q9Y2V2) | 0.032 | -0.015 | 0.024 | 0.033 | -0.024 | -0.061 | -0.02 | 0.044 | 0 | -0.042 |
| CDKN1B (UniProt P46527) | -0.12 | 0.004 | -0.032 | 0.063 | -0.039 | 0.099 | 0.118 | -0.119 | -0.012 | 0.015 |
| BCAR1 isoform 6 (UniProt P56945) | 0.038 | 0.018 | 0.015 | -0.065 | -0.018 | -0.003 | 0.064 | -0.012 | 0.032 | -0.038 |
| ATP6V1B1 (UniProt P15313) | -0.009 | -0.013 | -0.012 | 0.016 | 0.03 | 0.006 | -0.288 (active) | 0.158 | -0.006 | 0.006 |
| CHD5 (UniProt Q8TDI0) | -0.034 | 0.022 | 0.034 | 0.165 | -0.028 | -0.026 | 0.051 | -0.019 | 0.026 | 0.026 |
| CD63 (UniProt P08962) | -0.079 | 0.084 | 0.037 | -0.036 | 0.023 | -0.011 | -0.593 (active) | 0.175 | 0.073 | 0.057 |
| CEPT1 (UniProt Q9Y6K0) | -0.031 | 0.006 | 0.08 | -0.006 | 0.042 | -0.079 | -0.102 | 0.084 | 0.037 | -0.008 |
| CDK5RAP2 (UniProt Q96SN8) | -0.023 | -0.186 | 0.071 | 0.029 | -0.3 | 0.001 | 0.016 | -0.067 | 0.027 | -0.008 |
| AURKA (UniProt O14965) | 0.088 | 0.068 | 0.763 (active) | -0.062 | -0.015 | -0.009 | 0.719 (active) | 0.096 | 0.008 | 0.028 |
| CAPNS1 (UniProt P04632) | -0.032 | 0.021 | 0.11 | -0.027 | 0.04 | -0.006 | -0.334 (active) | 0.07 | 0.003 | -0.012 |
| BORCS5 (UniProt Q969J3) | 0.044 | 0.005 | 0.201 (active) | 0.057 | 0.027 | -0.01 | 0.075 | -0.055 | 0.013 | 0.017 |
| BET1 (UniProt O15155) | 0.107 | -0.012 | 0.028 | -0.019 | 0.032 | -0.021 | 0.044 | -0.009 | 0.031 | -0.033 |
| CHCHD1 (UniProt Q96BP2) | 0.157 | -0.025 | -0.002 | 0.028 | -0.001 | -0.075 | 1.08 (active) | -0.338 | 0.032 | 0.16 |
| CCDC51 (UniProt Q96ER9) | 0.001 | -0.008 | 0.027 | -0.005 | 0.002 | -0.009 | 0.262 (active) | -0.422 (active) | -0.034 | -0.072 |
| BTRC (UniProt Q9Y297) | -0.002 | 0.023 | 0.052 | 0.076 | -0.041 | -0.088 | 0.073 | 0.067 |  |  |
| CHCHD4 isoform 2 (UniProt Q8N4Q1) | 0.144 | 0.015 | 0.109 | 0.072 | 0.057 | -0.1 | -0.415 (active) | 0.228 | 0.05 | -0.007 |
| ATXN2 (UniProt F8WB05) | -0.153 | -0.024 | 0.057 | -0.013 | -0.087 | -0.005 | 0.094 | -0.004 | 0.05 | 0.086 |
| C8orf37 (UniProt Q96NL8) | 0.081 | -0.061 | -0.062 | 0.058 | -0.043 | -0.075 | 0.225 | 0.166 | -0.06 | 0.072 |
| CCDC25 (UniProt Q86WR0) | -0.033 | 0.008 | 0.01 | 0.027 | 0.005 | -0.023 | 0.581 (active) | -0.079 | 0.007 | -0.009 |
